# Measured values published in PubChem BioAssay (NCATS).
# Inconclusive results are not listed. Entries that show only a call come without a potency. Active and inactive are the calls of the source. Unless noted, the call rests on the fitted dose curve; in most records, active means well fitted curve in the direction sought with a large enough effect; inconclusive means small, poorly fitted or top-dose-only effect, or another doubt; inactive means no such curve, though single readings can be large; an effect the other way counts as inactive or inconclusive.
# Tests used:
# [1] = target: Cytochrome P450 3A4 (Homo sapiens) (UniProt P08684); test: qHTS Assay for Inhibitors and Substrates of Cytochrome P450 3A4 (AID 884); details: recombinant CYP3A4, Luciferin-PPXE luminescence; series mostly up to 57.1 µM; further: nearly all actives have a fitted effect of over 50% in size
# In short: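 Luminescent readout of luciferin produced by CYP3A4 (20 nM) dealkylation of Luciferin-PPXE, 25 uM (its KM). NADPH-driven reaction ran 60 min at RT after 10 min compound preincubation; data scaled to 57 uM ketoconazole as 100% inhibition.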
# [2] = Confirmation and Secondary Assay for Modulators of Hemoglobin Beta Chain Splicing at IVS2 654 locus (AID 910); details: HeLa EGFP-654 splicing reporter, GFP fluorescence, 48 h; series mostly up to 46.1 µM;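 further: HeLa cells stably carrying EGFP split by mutant beta-globin IVS2-654 intron; per-well total GFP intensity by laser scanning cytometry after 2-day treatment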
# In short: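 Readout: per-well total peak green fluorescence (488 nm ex, 500–520 nm em) from objects 5–250 µm, reflecting correct splicing of an EGFP-654 reporter. Compounds were applied for 2 days at 37 °C to overnight-plated HeLa EGFP-654 cells; controls were DMSO and 500 nM IVS2-654 PNA.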
# [3] = Confirmation and Secondary Assay for Modulators of Hemoglobin Beta Chain Splicing at IVS2 705 locus (AID 930); details: HeLa EGFP-705 splicing reporter, GFP fluorescence, 48 h; series mostly up to 46.1 µM;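 further: HeLa cells stably expressing the EGFP-705 splicing reporter; GFP fluorescence per well restored by corrected splicing of the IVS2-705 intron in EGFP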
# In short: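 Per-well GFP, captured at 1 x 8 µm resolution with 488 nm excitation, served as the read-out for HeLa EGFP-705 cells incubated 2 days with test compound versus DMSO.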
# [4] = qHTS Assay for Lipid Storage Modulators (AID 1519; calls by dose curve); details: Drosophila S3 cells, BODIPY lipid droplet/cell ratio, laser cytometry, cells loaded with oleic acid
# In short: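 Cells seeded at 5,000 per well were treated with compounds over a concentration series and loaded with oleic acid (400 uM, as added). Lipid droplet fluorescence (488 nm excitation, 500-530 nm channel) was read by laser-scanning cytometry and normalized to 20 uM Triacsin C.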
# [5] = target: Ubiquitin carboxyl-terminal hydrolase 1 (Homo sapiens) (UniProt O94782); test: Inhibitors of USP1/UAF1: Pilot qHTS (AID 504865); details: purified USP1/UAF1, Ub-rhodamine cleavage fluorescence; series mostly up to 114 µM;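 further: rhodamine fluorescence freed from ubiquitin-rhodamine substrate followed over time; top concentration of the series differs between compounds; nearly all actives have a fitted effect of over 35% in size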
# In short: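 In 50mM HEPES pH 7.8 containing 0.5mM EDTA, 1mM TCEP, 0.1 mg/ml BSA and 0.01% Tween-20, 1nM USP1/UAF1 is exposed to compound for 15 min, then Ub-Rho (150nM final) is added and fluorescence is read over time.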
# [6] = target: Estrogen receptor (Homo sapiens) (UniProt P03372); test: qHTS assay for small molecule antagonists of estrogen receptor alpha signaling (AID 588513; active means well fitted curve in the direction sought with a large enough effect in the signal ratio, with a control signal flat, not every such curve was filed as active; the % refers to the signal ratio); details: ER-alpha-UAS-bla HEK293, beta-lactamase ratio, antagonist mode; series mostly up to 76.9 µM
# In short: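 Fluorescence from CCF4 substrate after 2 h at room temperature gave reporter activity; cells had been exposed to compound and 0.5nM 17-beta-estradiol for 18 h at 37 C. Hill-equation fitting yielded IC50 and maximal response.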
# [7] = target: Estrogen receptor (Homo sapiens) (UniProt P03372); test: qHTS assay for small molecule agonists of estrogen receptor alpha signaling (AID 588514; calls by dose curve; further: nearly all actives have a fitted effect of over 70% in size); details: ER-alpha-UAS-bla HEK293, beta-lactamase ratio, 18 h, percent of full estradiol response, vehicle zero; series mostly up to 76.8 µM
# In short: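 Read-out: CCF4 fluorescence from a beta-lactamase reporter in ER-alpha-UAS-bla HEK 293 cells after 18 hrs of compound exposure at 37 C. Normalized to 20 nM 17-beta-estradiol (100%) and DMSO (0%).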
# [8] = qHTS assay for small molecule antagonists of peroxisome proliferator-activated receptor delta signaling (AID 588535; active means well fitted inhibition curve with a large enough effect in the signal ratio, with a control signal flat, not every such curve was filed as active; the % refers to the signal ratio;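 on max response: cells co-treated with a PPAR-delta agonist as stimulator during compound exposure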); details: HEK293T PPARd-UAS-bla, beta-lactamase FRET ratio, 18 h; 460 nm channel
# In short: (§1)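 Antagonist-mode qHTS using GeneBLAzer PPAR-delta-UAS-bla HEK293T cells; compound exposure 18 hrs at 37 C over a titration. Ratiometric CCF4 fluorescence at 460/530 nm; concentration-response points fitted to the Hill equation.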
# [9] = target: Peroxisome proliferator-activated receptor delta (Homo sapiens) (UniProt Q03181); test: as above; details: HEK293T PPARd-UAS-bla, beta-lactamase FRET ratio, 18 h; series mostly up to 76.7 µM
# In short: as §1
# [10] = target: Peroxisome proliferator-activated receptor gamma (Homo sapiens) (UniProt P37231); test: qHTS assay for small molecule agonists of peroxisome proliferator-activated receptor gamma signaling (AID 588536; active means well fitted curve in the direction sought with a large enough effect in the signal ratio, with a control signal flat, not every such curve was filed as active; the % refers to the signal ratio); details: HEK293 PPARg-UAS-bla, beta-lactamase ratio, 16 h, percent of rosiglitazone response, DMSO as zero; series mostly up to 76.7 µM
# In short: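 Cells were plated and held 6–6.5 h at 37 C, then compounds were added as a titration series. After a further 16 h, CCF4 dye was loaded for 2 h at room temperature and emission at 460/530 nm recorded.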
# [11] = target: Peroxisome proliferator-activated receptor gamma (Homo sapiens) (UniProt P37231); test: qHTS assay for small molecule antagonists of peroxisome proliferator-activated receptor gamma signaling (AID 588537; active means well fitted inhibition curve with a large enough effect in the signal ratio, with a control signal flat, not every such curve was filed as active; the % refers to the signal ratio;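 further: reporter cells co-stimulated with 50 nM rosiglitazone agonist during compound treatment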); details: HEK293 PPARg-UAS-bla, beta-lactamase ratio, antagonist mode; series mostly up to 76.8 µM
# In short: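 Cell-based beta-lactamase assay; GW9662 served as the antagonist control. Stimulation used rosiglitazone, final 50 nM, 16 h, 37 C.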
# [12] = target: Vitamin D3 receptor (Homo sapiens) (UniProt P11473); test: qHTS assay for small molecule antagonists of vitamin D receptor signaling (AID 588541; calls by dose curve;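 further: receptor activated by calcitriol during compound treatment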); details: HEK293T VDR-UAS-bla, beta-lactamase ratio, antagonist mode; series mostly up to 76.7 µM
# In short: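 Antagonist-mode beta-lactamase reporter assay: HEK293T VDR-UAS-bla cells were exposed to titrated compound alongside 1-alpha,25-dihydroxyvitamin D3 at 3 nM final for 16 h. Values were normalized to the 50 nM agonist control and DMSO basal, with IC50 and efficacy from Hill equation fits.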
# [13] = target: Vitamin D3 receptor (Homo sapiens) (UniProt P11473); test: qHTS assay for small molecule agonists of vitamin D receptor signaling (AID 588543; calls by dose curve); details: HEK293T VDR-UAS-bla, beta-lactamase ratio, 16 h; series mostly up to 76.8 µM
# In short: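 Reporter cells (HEK293T, VDR-UAS-bla) were seeded in medium with 2% charcoal-stripped serum and incubated 5 h, then compounds in concentration series were added for 16 h at 37 °C. Stimulation was scaled between DMSO basal and 50 nM 1α,25-dihydroxyvitamin D3.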
# [14] = qHTS assay for small molecule agonists of retinoid X receptor alpha signaling (AID 588544; calls by dose curve); details: HEK293T RXRa-UAS-bla, beta-lactamase reporter, 18 h; 530 nm emission
# [15] = target: Retinoic acid receptor RXR-alpha (Homo sapiens) (UniProt P19793); test: as above; details: HEK293T RXRa-UAS-bla, beta-lactamase reporter, 18 h; series mostly up to 76.7 µM
# [16] = qHTS assay for small molecule antagonists of retinoid X receptor alpha signaling (AID 588546; active means well fitted inhibition curve with a large enough effect in the signal ratio, with a control signal flat, not every such curve was filed as active; the % refers to the signal ratio;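 further: cells stimulated with 9-cis-retinoic acid as agonist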); details: HEK293T RXRa-UAS-bla, beta-lactamase ratio, antagonist mode; measured here: W530 green channel, cytotoxicity proxy
# In short: (§2)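 Beta-lactamase reporter inhibition, read as CCF4 fluorescence ratio (ex 405, em 460/530 nm) after 2 h at RT. HEK293T UAS-bla cells, 2500/well, were stimulated with 9-cis-RA at 500 or 100 nM final alongside test compound for 18 h at 37 C.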
# [17] = target: Retinoic acid receptor RXR-alpha (Homo sapiens) (UniProt P19793); test: as above; details: HEK293T RXRa-UAS-bla, beta-lactamase ratio, antagonist mode
# In short: as §2
# [18] = target: Thyroid hormone receptor beta (Homo sapiens) (UniProt P10828); test: qHTS assay for small molecule antagonists of thyroid hormone receptor beta signaling (AID 588547; active means well fitted inhibition curve with a large enough effect in the signal ratio, with a control signal flat, not every such curve was filed as active; the % refers to the signal ratio;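 further: cells stimulated with 0.4 nM T3 agonist during compound exposure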); details: TR-UAS-bla HEK293, beta-lactamase ratio, antagonist mode, 18 h
# In short: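 Inhibition of T3-driven (0.4nM final) beta-lactamase reporter activity was measured over 0.59 nM to 92 uM compound after 18 h at 37 C. The cells were GripTite HEK293 TR-UAS-bla in charcoal/dextran-stripped serum, with CCF4 ratio read-out and IC50 from Hill fits.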
# [19] = qHTS assay for small molecule agonists of the antioxidant response element (ARE) signaling pathway (AID 651741; active means well fitted activation curve with a large enough effect in the signal ratio; the % refers to the signal ratio); details: HepG2 ARE-bla reporter, beta-lactamase FRET ratio, 16 h; series mostly up to 96 µM
# In short: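 Agonist activity is measured as ARE-driven beta-lactamase expression in a stable HepG2 reporter line, using 16 h compound treatment at 37 C and a FRET substrate fluorescence readout after 2 h.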
# [20] = qHTS assay for environmental chemicals that activate the Aryl hydrocarbon Receptor (AhR) signaling pathway (AID 651777); details: 1A2-DRE human hepatoma cells, luciferase, 24 h; stronger effect = higher value; further: nearly all actives have a fitted effect of over 15% in size
# In short: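 Measured luciferase activity, read 30 min after One-Glo addition at room temperature, from human hepatoma cells bearing a dioxin response element–CYP1A2 promoter reporter and exposed to compound for 24 hr at 37 C.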
# [21] = target: Peroxisome proliferator-activated receptor alpha (Homo sapiens) (UniProt Q07869); test: qHTS assay for small molecule agonists of the peroxisome proliferator-activated receptor alpha (PPARalpha) signaling pathway (AID 651778); details: PathHunter PPARalpha complementation, chemiluminescence, 6 h; stronger effect = higher value
# In short: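 Chemiluminescence from complemented enzyme reported PPARalpha activation in cells after 6 hr of compound treatment at 37 C. The detection reagent was incubated for 60 min at room temperature, and compounds were scored as agonists.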
# [22] = qHTS assay for small molecule agonists of the antioxidant response element (ARE) signaling pathway measured by Nrf2-dependant transcriptional activity (AID 720636; active means well fitted curve in the direction sought with a large enough effect in the repeat runs; an effect the other way counts as inactive or inconclusive;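 further: HepG2 cells with an ARE-driven luciferase reporter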); details: ARE-luc HepG2, Nrf2 luciferase reporter, 16 h; series mostly up to 92.4 µM
# In short: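 In HepG2 cells engineered with an Nrf2-responsive luciferase gene, ARE induction was quantified as luminescence after 16 hr compound treatment at 37 C.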
# [23] = qHTS assay for small molecule agonists of the antioxidant response element (ARE) signaling pathway measured by Nrf2-dependant transcriptional activity - cell viability counter screen (AID 720653; active means well fitted curve in the direction sought with a large enough effect in the repeat runs; an effect the other way counts as inactive or inconclusive); details: ARE-bla HepG2 viability, CellTiter-Glo ATP luminescence, 16 h; stronger effect = lower value
# In short: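 Cytotoxicity counter screen: intracellular ATP quantified by CellTiter-Glo luminescence in the same ARE-bla HepG2 plates, after 16 h compound exposure and a 2 h beta-lactamase substrate step.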
# [24] = qHTS assay for cell viability of HEK293 cells (AID 743288); details: ATP luminescence (CellTiter-Glo), 18 h, stronger effect = lower value; further: nearly all actives have a fitted effect of over 50% in size
# In short: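 Viable-cell counts were inferred from luciferase-based ATP content in HEK293 cells seeded at 2,000/well, pre-incubated ≥5 h, then dosed with DMSO-solubilised compounds for 18 h at 37 C.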
# [25] = qHTS assay for cell viability of the p53RE-bla HCT-116 cell line (AID 743292); details: p53RE-bla HCT-116 viability, ATP luminescence, 16 h; series mostly up to 95 µM; further: nearly all actives have a fitted effect of over 55% in size
# In short: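 Intracellular ATP of p53RE-bla HCT-116 cells measured by luciferase luminescence following 16 h compound incubation at 37 C; DMSO-only wells served as vehicle controls.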
# Chain of Vitamin D3 receptor (Homo sapiens) (P11473 whole entry, looked up): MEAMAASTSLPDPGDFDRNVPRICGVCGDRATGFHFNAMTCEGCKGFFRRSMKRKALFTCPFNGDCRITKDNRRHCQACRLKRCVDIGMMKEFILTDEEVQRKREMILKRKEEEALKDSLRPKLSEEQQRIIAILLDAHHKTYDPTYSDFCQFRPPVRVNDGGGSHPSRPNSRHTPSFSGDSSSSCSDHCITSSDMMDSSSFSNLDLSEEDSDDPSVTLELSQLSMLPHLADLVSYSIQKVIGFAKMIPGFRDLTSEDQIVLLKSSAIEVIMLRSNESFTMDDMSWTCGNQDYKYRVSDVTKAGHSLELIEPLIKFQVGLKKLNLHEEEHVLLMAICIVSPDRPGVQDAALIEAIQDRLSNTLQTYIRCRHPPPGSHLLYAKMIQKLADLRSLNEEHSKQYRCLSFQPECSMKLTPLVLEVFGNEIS
# Chain of Retinoic acid receptor RXR-alpha (Homo sapiens) (P19793 whole entry, looked up): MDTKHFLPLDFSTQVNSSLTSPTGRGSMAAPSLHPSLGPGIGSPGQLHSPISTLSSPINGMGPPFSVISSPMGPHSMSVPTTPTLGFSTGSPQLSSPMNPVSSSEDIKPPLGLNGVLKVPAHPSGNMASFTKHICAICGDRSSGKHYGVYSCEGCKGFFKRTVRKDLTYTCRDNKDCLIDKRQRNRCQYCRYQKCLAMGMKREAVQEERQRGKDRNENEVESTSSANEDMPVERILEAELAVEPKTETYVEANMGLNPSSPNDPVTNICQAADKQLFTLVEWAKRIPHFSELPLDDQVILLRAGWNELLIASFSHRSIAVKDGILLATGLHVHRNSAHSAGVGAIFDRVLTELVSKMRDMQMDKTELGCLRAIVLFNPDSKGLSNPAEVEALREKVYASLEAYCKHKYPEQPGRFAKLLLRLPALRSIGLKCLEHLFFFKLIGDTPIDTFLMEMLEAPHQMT
# Chain of Estrogen receptor (Homo sapiens) (P03372 whole entry, looked up): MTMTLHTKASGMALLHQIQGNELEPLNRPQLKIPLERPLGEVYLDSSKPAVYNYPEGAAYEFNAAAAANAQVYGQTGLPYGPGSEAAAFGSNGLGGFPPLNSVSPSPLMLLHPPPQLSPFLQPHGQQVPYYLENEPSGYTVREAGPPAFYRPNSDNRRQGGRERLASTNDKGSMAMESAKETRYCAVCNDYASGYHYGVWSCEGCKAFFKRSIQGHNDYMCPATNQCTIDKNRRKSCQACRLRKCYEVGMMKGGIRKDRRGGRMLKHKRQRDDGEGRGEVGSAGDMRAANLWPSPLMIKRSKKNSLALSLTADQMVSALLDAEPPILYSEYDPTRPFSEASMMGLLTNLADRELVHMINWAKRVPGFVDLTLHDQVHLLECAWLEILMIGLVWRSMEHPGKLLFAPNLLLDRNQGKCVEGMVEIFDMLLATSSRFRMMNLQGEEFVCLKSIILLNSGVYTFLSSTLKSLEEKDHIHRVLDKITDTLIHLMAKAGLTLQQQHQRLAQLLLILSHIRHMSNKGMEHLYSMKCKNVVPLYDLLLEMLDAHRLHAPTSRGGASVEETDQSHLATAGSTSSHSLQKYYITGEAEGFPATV
# Chain of Peroxisome proliferator-activated receptor gamma (Homo sapiens) (P37231 whole entry, looked up): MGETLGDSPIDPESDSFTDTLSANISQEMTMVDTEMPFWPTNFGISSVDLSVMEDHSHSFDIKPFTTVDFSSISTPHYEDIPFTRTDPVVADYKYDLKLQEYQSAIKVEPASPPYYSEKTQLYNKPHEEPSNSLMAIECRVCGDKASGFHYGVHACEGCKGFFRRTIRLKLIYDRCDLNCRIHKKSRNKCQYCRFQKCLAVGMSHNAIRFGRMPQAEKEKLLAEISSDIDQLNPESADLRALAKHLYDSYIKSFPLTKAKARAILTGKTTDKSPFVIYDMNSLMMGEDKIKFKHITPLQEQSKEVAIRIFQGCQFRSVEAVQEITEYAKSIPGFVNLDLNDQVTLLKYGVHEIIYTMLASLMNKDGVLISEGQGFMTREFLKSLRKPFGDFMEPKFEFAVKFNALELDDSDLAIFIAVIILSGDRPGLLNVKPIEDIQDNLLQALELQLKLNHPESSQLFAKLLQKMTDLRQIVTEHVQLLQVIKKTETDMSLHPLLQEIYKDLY
# Chain of Peroxisome proliferator-activated receptor alpha (Homo sapiens) (Q07869 whole entry, looked up): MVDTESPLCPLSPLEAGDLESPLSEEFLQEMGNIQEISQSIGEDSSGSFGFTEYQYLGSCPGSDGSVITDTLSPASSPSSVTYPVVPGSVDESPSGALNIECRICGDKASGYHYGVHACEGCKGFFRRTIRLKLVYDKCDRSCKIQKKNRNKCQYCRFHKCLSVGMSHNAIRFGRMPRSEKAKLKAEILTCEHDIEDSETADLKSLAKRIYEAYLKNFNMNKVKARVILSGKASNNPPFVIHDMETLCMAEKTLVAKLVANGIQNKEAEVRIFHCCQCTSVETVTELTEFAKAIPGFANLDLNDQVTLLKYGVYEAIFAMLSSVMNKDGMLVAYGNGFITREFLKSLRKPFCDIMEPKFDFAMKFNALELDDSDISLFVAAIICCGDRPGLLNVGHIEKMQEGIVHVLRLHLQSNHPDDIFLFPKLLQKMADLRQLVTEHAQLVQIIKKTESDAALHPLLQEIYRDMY
# Chain of Peroxisome proliferator-activated receptor delta (Homo sapiens) (Q03181 whole entry, looked up): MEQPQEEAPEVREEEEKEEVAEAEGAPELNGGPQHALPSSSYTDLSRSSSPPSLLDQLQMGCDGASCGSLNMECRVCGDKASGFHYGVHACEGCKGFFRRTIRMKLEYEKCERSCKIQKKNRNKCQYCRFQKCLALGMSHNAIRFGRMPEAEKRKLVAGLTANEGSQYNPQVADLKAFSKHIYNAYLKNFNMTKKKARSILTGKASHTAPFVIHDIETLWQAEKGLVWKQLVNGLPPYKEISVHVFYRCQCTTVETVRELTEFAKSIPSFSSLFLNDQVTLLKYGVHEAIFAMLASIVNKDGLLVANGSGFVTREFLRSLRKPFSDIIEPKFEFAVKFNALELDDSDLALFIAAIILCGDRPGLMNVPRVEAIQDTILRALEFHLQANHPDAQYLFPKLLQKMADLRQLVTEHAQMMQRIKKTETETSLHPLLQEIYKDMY
# Chain of Ubiquitin carboxyl-terminal hydrolase 1 (Homo sapiens) (O94782 whole entry, looked up): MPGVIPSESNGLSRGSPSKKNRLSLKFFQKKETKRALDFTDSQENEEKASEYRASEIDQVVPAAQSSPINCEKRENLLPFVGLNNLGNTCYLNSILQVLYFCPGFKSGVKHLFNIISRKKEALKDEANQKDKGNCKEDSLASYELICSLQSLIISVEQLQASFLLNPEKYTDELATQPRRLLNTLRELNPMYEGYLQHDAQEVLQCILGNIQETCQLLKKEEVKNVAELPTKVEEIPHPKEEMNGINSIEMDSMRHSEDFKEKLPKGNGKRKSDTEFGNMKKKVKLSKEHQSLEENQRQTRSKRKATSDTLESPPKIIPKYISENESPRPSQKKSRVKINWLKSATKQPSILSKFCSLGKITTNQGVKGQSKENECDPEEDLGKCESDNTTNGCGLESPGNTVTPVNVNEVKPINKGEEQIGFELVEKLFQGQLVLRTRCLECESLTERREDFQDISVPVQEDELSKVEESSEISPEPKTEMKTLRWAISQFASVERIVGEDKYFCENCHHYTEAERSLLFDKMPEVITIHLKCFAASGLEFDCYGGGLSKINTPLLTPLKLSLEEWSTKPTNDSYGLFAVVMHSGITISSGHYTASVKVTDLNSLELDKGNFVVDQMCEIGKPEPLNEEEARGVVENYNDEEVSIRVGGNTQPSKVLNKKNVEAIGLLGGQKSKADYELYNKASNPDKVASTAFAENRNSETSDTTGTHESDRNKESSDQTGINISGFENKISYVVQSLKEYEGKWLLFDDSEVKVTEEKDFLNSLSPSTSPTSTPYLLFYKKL
# Chain of Thyroid hormone receptor beta (Homo sapiens) (P10828 whole entry, looked up): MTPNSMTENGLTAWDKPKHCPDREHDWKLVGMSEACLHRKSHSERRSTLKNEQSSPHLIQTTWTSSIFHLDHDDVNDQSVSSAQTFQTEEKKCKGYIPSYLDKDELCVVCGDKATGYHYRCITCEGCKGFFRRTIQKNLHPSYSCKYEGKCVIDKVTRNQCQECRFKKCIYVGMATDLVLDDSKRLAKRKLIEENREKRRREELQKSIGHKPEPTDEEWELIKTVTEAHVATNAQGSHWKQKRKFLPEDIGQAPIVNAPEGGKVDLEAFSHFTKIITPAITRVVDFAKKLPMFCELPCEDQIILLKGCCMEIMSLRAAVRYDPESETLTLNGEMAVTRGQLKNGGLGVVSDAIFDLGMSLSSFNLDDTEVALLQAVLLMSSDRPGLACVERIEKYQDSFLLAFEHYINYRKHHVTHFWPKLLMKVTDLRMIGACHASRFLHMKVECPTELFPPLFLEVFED
# Chain of Cytochrome P450 3A4 (Homo sapiens) (P08684 whole entry, looked up): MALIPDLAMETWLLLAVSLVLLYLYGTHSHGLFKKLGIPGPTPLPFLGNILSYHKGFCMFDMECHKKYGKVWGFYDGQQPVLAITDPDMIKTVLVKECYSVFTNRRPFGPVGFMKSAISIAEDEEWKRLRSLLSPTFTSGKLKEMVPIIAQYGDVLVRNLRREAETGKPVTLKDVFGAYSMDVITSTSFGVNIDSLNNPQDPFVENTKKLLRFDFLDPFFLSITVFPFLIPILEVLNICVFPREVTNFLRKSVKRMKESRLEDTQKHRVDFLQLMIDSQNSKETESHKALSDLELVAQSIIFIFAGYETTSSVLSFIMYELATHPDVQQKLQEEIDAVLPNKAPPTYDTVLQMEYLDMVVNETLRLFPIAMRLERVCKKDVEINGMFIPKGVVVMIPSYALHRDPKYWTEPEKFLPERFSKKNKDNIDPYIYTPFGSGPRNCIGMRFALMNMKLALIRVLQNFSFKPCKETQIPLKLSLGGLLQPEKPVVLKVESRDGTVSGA
compound,measurement,setting,value
COc1c(Cl)ccc(Cl)c1C(=O)O,Potency,[1],inactive
same,Potency,[2],inactive
same,Potency,[3],inactive
same,"activity change, negative = inhibition",[4]; at 57.5 µM (top of the series),0.0476% (inactive)
same,max response,[4]; measured here: cell count channel max response,-8.45%
same,max response,[4]; measured here: lipid channel max response,-7.42%
same,Potency,[5],inactive
same,outcome,[6],inactive
same,outcome,[7],inactive
same,max response,[8],-7.82%
same,outcome,[9],inactive
same,outcome,[10],inactive
same,outcome,[11],inactive
same,outcome,[12],inactive
same,outcome,[13],inactive
same,max response,[14],-9.41%
same,outcome,[15],inactive
same,max response,[16],-0.329%
same,max response,[17],3.8% (inactive)
same,activity change % (negative = inhibition),[18],5.53% (inactive)
same,Potency,[19],inactive
same,activation,[20],1.18% (inactive)
same,max response,[21],0.109% (inactive)
same,outcome,[22],inactive
same,max response,[23],-4.23% (inactive)
same,max response,[24],-3.63% (inactive)
same,outcome,[25],inactive
